Experimental data from PubChem BioAssay.
Active and inactive are the calls of the source.

Legend:
[1] = test system: PRMT1 (protein arginine N-methyltransferase 1); assay: PRMT1 binders on small-molecule microarrays, primary screen, biochemical, small-molecule microarray, 635 nm fluorescence (AID 1088); details: small-molecule microarray binding, higher = more signal;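 note: binding of Prmt1 protein to compounds spotted on small-molecule microarray slides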
[2] = yeast growth modulation, basal conditions, primary screen, YJM789 clinical isolate, OD600, 24 h (AID 1089);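 note: growth of clinical yeast isolate S. cerevisiae YJM 789 seeded 1000 cells per well; test concentration not given here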; details: S. cerevisiae YJM789 growth, higher = more signal, called active from +8 up or from −8 down
[3] = fission yeast growth modulation, primary screen, strain 972, OD600, 24 h, no modulator (AID 1090);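 note: basal condition with compound alone and no growth modifier present; test concentration not given here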; details: S. pombe 972 growth, higher = more signal, called active from +8 up or from −8 down
[4] = S. cerevisiae growth modulation with rapamycin, primary screen, strain BY4716, OD600, 96 h (AID 1091); details: higher = more signal, called active from +8 up or from −8 down; note: test concentration not given here
[5] = target: Torsin-1A-interacting protein 2 (Homo sapiens) (UniProt Q8NFQ8); assay: LULL1 binders on small-molecule microarray, primary screen, cell lysate, human LULL1 lysate, 635/667 nm fluorescence (AID 1092); details: hLULL1 lysate binding, 635 nm fluorescence, higher = more signal;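 note: probe is lysate of COS7 cells overexpressing human LULL1; score merges per-feature 667 nm fluorescence with signal-to-noise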
[6] = E. coli growth modulation, two-sided OD650, primary screen, E. coli filamentation project, strain DRC41, 24 h (AID 1093); details: OD650, 24 h, higher = more signal, called active from +8 up or from −8 down;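 note: MC1000 strain lacking acrAB efflux and sulA so SOS filamentation is blocked; test concentration not given here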
[7] = small-molecule microarray binders of probe aLefty2, primary screen, biochemical, biotinylated probe, 635/667 nm fluorescence (AID 1094); details: higher = more signal;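 note: score merges spot fluorescence near 667 nm with spot signal-to-noise ratio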
[8] = test system: Noggin (protein binding on small-molecule microarray); assay: Noggin binders on small-molecule microarray, primary screen, biochemical, 635/667 nm fluorescence (AID 1095); details: 635 nm fluorescence, higher = more signal;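 note: score merges 667 nm feature fluorescence with signal to noise over triplicate slides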
[9] = target: Neurogenic locus notch homolog protein 3 (Homo sapiens) (UniProt Q9UM47); assay: NOTCH3 binders on small-molecule microarray, primary screen, biochemical, 635/667 nm fluorescence (AID 1096); details: NOTCH3 binding, 635 nm fluorescence, higher = more signal
[10] = small-molecule microarray binders of probe aEGFR, primary screen, biochemical, biotinylated probe, 635/667 nm fluorescence (AID 1097); details: higher = more signal;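 note: probe is a biotinylated anti-EGFR antibody binding compounds printed on slides; score combines fluorescence near 667 nm and signal to noise of each spot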
[11] = test system: Plasmodium falciparum Sir2 (PF13_0152, Sir2A); assay: pfSir2 binders on small-molecule microarrays, primary screen, biochemical, small-molecule microarray, 635 nm fluorescence (AID 1098); details: small-molecule microarray binding, fluorescence 635 nm; higher = more signal;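 note: score merges spot fluorescence intensity with its signal-to-noise ratio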
[12] = small-molecule microarray binders of probe aDKK1, primary screen, biochemical, biotinylated probe, 635/667 nm fluorescence (AID 1099); details: higher = more signal;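 note: score merges 667nm spot fluorescence with signal to noise across triplicate slides; reference of the scale not given here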
[13] = small-molecule microarray binders of probe aCHRDL2, primary screen, biochemical, biotinylated probe, 635/667 nm fluorescence (AID 1100); details: higher = more signal
[14] = splicing luciferase reporter signal modulators, primary screen, spliceosome inhibition project, cell-based, HEK293, splice +/- reporter (AID 1101); details: luminescence, 24 h, higher = more signal, called active from +8 up or from −8 down;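 note: HEK293 cells carrying a splicing-competent luciferase reporter gene; test concentration not given here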
[15] = target: Fibroblast growth factor 10 (Homo sapiens) (UniProt O15520); assay: FGF10 binders on small-molecule microarrays, primary screen, biochemical, small-molecule microarray, 635 nm fluorescence (AID 1102); details: FGF10 binding, fluorescence 635 nm, higher = more signal
[16] = test system: glycogen synthase kinase-3 (GSK3A per assay name; protocol says GSK3B); assay: GSK3 binders on small-molecule microarrays, primary screen, biochemical, small-molecule microarray, 635 nm fluorescence, GSK3A (AID 1103); details: small-molecule microarray binding, fluorescence 635 nm; higher = more signal; note: the record names both GSK3A and GSK3B
[17] = target: Epidermal growth factor receptor (Homo sapiens) (UniProt P00533); assay: EGFR binders on small-molecule microarrays, primary screen, biochemical, small-molecule microarray, 635 nm fluorescence (AID 1104); details: EGFR binding, higher = more signal;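 note: score merges 667 nm emission intensity with spot signal to noise over triplicate slides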
[18] = target: Follistatin-related protein 3 (Homo sapiens) (UniProt O95633); assay: FSTL3 binders on small-molecule microarrays, primary screen, biochemical, small-molecule microarray, 635 nm fluorescence (AID 1105); details: FSTL3 binding, higher = more signal;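 note: score merges emission near 667 nm and signal to noise per printed spot across three slides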
[19] = target: Dickkopf-related protein 1 (Homo sapiens) (UniProt O94907); assay: DKK1 binders on small-molecule microarrays, primary screen, biochemical, small-molecule microarray, 635 nm fluorescence scan (AID 1106); details: DKK1 binding, higher = more signal;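 note: score merges emission near 667 nm with signal to noise over three replicate slides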
[20] = test system: Inhibin beta A chain (activin A); assay: INHBA (activin A) binders on microarrays, primary screen, biochemical, small-molecule microarray, 635 nm fluorescence scan (AID 1107); details: small-molecule microarray binding, higher = more signal;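 note: mouse activin A protein probed at 4.33 µg/mL on printed slides; score merges bound-protein fluorescence near 667 nm with spot signal-to-noise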

Chain of Torsin-1A-interacting protein 2 (Homo sapiens) (Q8NFQ8 whole entry, looked up): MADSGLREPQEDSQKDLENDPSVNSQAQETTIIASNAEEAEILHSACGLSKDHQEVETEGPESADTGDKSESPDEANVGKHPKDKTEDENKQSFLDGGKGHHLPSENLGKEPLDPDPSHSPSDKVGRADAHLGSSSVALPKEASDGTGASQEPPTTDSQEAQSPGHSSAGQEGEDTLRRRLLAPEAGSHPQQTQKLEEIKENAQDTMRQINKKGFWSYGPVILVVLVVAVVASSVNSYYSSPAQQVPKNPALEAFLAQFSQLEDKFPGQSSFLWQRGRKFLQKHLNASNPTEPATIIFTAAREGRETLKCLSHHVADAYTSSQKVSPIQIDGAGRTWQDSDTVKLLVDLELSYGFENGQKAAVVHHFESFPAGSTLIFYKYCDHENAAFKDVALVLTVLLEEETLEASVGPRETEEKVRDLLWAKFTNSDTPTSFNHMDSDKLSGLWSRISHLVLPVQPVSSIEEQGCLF
Chain of Follistatin-related protein 3 (Homo sapiens) (O95633 whole entry, looked up): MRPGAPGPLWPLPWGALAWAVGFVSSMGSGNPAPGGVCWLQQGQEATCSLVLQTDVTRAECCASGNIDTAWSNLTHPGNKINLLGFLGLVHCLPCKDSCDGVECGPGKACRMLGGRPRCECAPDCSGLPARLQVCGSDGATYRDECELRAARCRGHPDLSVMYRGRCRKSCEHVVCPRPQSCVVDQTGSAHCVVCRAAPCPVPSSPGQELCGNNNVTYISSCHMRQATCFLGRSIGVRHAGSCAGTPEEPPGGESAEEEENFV
Chain of Dickkopf-related protein 1 (Homo sapiens) (O94907 whole entry, looked up): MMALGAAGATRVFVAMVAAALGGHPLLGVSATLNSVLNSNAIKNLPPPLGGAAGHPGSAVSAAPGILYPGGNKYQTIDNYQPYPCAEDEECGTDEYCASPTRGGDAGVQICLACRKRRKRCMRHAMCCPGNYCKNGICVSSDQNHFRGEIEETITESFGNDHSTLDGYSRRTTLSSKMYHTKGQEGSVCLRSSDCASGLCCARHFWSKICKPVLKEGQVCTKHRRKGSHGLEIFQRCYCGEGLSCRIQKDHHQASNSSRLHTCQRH
Chain of Epidermal growth factor receptor (Homo sapiens) (P00533 whole entry, looked up): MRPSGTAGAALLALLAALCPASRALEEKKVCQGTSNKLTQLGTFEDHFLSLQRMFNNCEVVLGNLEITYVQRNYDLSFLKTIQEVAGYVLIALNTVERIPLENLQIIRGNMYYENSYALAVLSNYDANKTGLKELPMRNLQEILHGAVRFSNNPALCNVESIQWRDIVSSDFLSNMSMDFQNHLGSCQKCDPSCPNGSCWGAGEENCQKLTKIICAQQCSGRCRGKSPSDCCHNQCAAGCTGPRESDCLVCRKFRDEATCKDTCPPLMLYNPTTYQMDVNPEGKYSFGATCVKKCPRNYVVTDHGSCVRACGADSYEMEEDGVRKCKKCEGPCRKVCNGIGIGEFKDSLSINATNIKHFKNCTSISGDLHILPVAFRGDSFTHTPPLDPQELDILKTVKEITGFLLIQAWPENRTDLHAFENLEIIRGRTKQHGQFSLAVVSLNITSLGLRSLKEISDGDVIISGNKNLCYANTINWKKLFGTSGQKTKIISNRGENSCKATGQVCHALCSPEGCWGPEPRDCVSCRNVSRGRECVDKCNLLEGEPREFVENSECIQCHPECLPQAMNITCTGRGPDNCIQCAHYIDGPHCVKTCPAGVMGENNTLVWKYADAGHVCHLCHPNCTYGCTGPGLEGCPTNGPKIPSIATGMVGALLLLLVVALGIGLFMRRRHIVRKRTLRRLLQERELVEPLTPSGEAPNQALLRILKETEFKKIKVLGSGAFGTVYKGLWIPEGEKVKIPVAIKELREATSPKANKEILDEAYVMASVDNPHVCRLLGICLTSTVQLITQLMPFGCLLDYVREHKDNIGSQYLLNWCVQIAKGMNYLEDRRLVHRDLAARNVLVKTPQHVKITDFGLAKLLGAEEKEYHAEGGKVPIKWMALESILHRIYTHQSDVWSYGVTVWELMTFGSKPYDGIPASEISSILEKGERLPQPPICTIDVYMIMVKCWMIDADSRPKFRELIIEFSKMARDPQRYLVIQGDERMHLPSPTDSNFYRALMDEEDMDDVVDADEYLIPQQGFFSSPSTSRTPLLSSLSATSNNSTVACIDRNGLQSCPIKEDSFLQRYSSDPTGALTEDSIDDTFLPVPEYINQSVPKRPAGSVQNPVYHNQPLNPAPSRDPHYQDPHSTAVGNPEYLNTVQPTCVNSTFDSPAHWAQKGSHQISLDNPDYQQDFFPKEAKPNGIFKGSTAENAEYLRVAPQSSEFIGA
Chain of Fibroblast growth factor 10 (Homo sapiens) (O15520 whole entry, looked up): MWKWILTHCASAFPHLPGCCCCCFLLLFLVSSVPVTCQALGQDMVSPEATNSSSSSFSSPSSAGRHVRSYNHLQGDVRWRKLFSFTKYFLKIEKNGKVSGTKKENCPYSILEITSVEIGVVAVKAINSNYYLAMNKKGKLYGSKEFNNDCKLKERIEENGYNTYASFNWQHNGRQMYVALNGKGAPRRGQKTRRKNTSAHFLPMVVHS
Chain of Neurogenic locus notch homolog protein 3 (Homo sapiens) (Q9UM47 whole entry, looked up): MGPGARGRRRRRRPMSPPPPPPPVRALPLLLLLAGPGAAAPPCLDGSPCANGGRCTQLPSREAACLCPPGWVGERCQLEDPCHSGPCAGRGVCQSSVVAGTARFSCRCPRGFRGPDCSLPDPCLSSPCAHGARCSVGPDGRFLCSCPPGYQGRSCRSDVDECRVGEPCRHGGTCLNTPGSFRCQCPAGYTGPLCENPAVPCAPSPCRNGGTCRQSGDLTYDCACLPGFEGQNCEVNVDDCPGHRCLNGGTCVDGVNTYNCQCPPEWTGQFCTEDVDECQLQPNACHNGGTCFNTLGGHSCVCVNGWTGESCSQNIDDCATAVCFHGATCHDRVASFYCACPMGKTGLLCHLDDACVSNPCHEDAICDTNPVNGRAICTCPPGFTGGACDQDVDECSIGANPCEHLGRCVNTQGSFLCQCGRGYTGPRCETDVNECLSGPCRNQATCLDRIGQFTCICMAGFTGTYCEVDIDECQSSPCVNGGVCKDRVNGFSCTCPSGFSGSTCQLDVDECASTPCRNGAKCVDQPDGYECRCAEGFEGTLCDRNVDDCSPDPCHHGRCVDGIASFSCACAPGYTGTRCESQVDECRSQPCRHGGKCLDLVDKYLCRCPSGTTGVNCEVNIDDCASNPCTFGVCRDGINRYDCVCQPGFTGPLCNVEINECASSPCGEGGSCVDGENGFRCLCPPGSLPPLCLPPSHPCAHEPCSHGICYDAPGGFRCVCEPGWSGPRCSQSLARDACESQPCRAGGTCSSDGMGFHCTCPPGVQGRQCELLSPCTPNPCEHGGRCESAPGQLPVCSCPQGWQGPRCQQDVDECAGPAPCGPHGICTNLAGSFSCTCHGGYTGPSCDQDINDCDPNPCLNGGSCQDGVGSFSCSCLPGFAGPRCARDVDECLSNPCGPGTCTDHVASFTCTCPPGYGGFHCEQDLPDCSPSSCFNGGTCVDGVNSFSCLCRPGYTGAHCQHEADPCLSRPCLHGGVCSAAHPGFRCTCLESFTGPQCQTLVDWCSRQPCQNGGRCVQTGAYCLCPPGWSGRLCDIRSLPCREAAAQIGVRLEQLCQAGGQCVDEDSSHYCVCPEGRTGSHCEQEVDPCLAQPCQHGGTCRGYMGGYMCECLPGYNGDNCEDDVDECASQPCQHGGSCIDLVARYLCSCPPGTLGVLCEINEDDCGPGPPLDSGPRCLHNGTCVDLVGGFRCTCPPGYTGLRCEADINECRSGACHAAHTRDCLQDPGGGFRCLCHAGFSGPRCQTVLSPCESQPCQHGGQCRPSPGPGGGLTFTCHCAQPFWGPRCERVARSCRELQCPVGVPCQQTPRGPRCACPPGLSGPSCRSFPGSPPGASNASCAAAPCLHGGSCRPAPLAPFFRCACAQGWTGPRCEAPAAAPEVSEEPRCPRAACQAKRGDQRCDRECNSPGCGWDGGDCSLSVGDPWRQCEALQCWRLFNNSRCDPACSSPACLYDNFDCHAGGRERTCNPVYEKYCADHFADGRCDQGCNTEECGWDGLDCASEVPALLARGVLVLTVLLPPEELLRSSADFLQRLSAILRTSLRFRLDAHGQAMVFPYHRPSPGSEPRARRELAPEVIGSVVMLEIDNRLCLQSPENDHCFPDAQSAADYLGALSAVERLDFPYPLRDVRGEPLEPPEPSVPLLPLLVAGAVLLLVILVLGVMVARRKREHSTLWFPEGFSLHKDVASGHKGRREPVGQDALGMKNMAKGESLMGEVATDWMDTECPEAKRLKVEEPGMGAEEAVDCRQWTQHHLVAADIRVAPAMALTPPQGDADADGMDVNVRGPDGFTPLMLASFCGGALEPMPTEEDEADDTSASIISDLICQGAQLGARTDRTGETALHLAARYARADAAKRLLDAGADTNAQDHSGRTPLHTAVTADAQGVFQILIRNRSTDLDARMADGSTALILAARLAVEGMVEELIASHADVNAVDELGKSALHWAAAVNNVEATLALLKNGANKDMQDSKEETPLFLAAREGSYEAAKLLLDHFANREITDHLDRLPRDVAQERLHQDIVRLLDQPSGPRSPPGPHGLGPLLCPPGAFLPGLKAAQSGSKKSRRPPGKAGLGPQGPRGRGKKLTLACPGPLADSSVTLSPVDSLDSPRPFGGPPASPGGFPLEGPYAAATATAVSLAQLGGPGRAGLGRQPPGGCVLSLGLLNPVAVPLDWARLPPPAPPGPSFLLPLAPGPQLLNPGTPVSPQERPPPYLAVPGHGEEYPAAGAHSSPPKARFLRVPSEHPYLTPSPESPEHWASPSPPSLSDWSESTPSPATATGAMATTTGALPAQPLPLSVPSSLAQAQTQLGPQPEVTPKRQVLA

| Compound | composite z-score [1] | z-score [2] | z-score [3] | z-score [4] | composite z-score [5] | z-score [6] | composite z-score [7] | composite z-score [8] | composite z-score [9] | composite z-score [10] | composite z-score [11] | composite z-score [12] | composite z-score [13] | z-score [14] | composite z-score [15] | composite z-score [16] | composite z-score [17] | composite z-score [18] | composite z-score [19] | composite z-score [20] |
| --- | --- | --- | --- | --- | --- | --- | --- | --- | --- | --- | --- | --- | --- | --- | --- | --- | --- | --- | --- | --- |
| CCOC(=O)C1=CC[C@@H](c2ccc(C(F)(F)F)cc2)N(S(=O)(=O)c2ccc(C)cc2)[C@H]1c1ccccc1 | 1.49 | -0.641 (inactive) | -0.482 (inactive) | 0.363 (inactive) | 2.92 | -0.617 (inactive) | 0.285 | 0.496 | 1.05 | 0.208 | 0.544 | 1 | 1.12 | -2.54 (inactive) | 0.485 | 1.31 | -0.0946 | 0.799 | -0.305 | -0.0699 |
| CC(C)[Si](C#CCCCC#N)(Oc1ccccc1Br)C(C)C | 0.987 | 1.13 (inactive) | -1.09 (inactive) | -1.96 (inactive) | 0.86 | -0.146 (inactive) | -0.203 | 0.506 | 0.653 | -0.0389 | 0.436 | -0.288 | -0.536 | -0.542 (inactive) | 0.361 | 0.693 | 0.216 | 0.58 | -0.108 | 0.32 |
| O=C1O[C@H](c2ccccc2)[C@H](c2ccccc2)N2[C@H]1[C@@H](C(=O)NC[C@H](O)c1ccccc1)[C@]1(C(=O)Nc3ccccc31)[C@H]2c1ccc(O)cc1 | 1.39 | 0.754 (inactive) | 0.817 (inactive) | 1.7 (inactive) | 2.56 | -0.408 (inactive) | -0.134 | 0.798 | 0.608 | -0.108 | 0.758 | -0.0713 | 0.489 | -0.4 (inactive) | 1.3 | 0.476 | 0.555 | 0.749 | 0.964 | -1.04 |
| CC(CO)N1C(=O)[C@@H]2C3C(=O)OCCC/C=C\[C@H]3OC23C=CCN(CCN2CCOCC2)C(=O)[C@@H]13 (stereo not given in full) | 0.871 | -0.321 (inactive) | -0.802 (inactive) | -0.215 (inactive) | -0.675 | -0.19 (inactive) | -0.207 | -0.0152 | 0.159 | -0.187 | 0.238 | -0.412 | -0.48 | -0.669 (inactive) | 0.516 | 0.494 | -0.493 | 0.124 | 0.281 | 0.693 |
| COc1ccc(C(O)C2C=CC3C(=O)N(C)C(=O)C3N2N(c2ccccc2)c2ccccc2)c2ccccc12 (stereo not given) | 0.474 | 0.388 (inactive) | 0.954 (inactive) | 0.375 (inactive) | -0.124 | -1.27 (inactive) | 0.242 | 0.575 | 0.563 | -0.0283 | 1.42 | 0.464 | 1.04 | 1.04 (inactive) | 0.784 | -0.16 | 0.23 | 1.19 | 0.569 | 1.13 |
| O=C1OCC=C[C@H]2OC34C=CCN(CCN5CCOCC5)C(=O)[C@H]3N(CCO)C(=O)[C@@H]4[C@@H]12 (stereo not given in full) | 1.15 | -0.674 (inactive) | -0.537 (inactive) | -0.12 (inactive) | 0.431 | -0.653 (inactive) | -0.417 | 0.928 | 0.534 | -0.139 | 1.47 | -0.0283 | -0.224 | 0.308 (inactive) | -0.787 | 0.0559 | -0.14 | 0.241 | -0.0563 | 0.0758 |
| CN(C)CCCCNC(=O)[C@@H]1C[C@@H]2C(=O)N[C@@H](CCCCN)C(=O)N2[C@@H]1c1ccc(O)cc1 | 1.3 | 0.184 (inactive) | 1.17 (inactive) | 3.58 (inactive) | 1.12 | 0.813 (inactive) | 0.0864 | 0.855 | 0.159 | 0.0552 | 1.09 | -0.0238 | 0.309 | -0.162 (inactive) | 0.41 | 1.07 | 0.606 | 0.463 | 1.26 | 0.684 |
| C#CCNCc1ccccc1 | -0.0993 | -0.514 (inactive) | -0.749 (inactive) | -0.157 (inactive) | -0.0541 | -0.276 (inactive) | -0.161 | 0.235 | 0.527 | -0.0435 | -0.375 | -0.192 | -0.288 | 0.258 (inactive) | 0.2 | 0.539 | 0.397 | 0.349 | 0.183 | 0.209 |
| [N-]=[N+]=NCc1ccccc1[C@H]1OC(c2ccc(OCCCO)cc2)=N[C@@]1(Cc1ccccc1)C(=O)N1CCCCC1 | 1.55 | -1.88 (inactive) | -0.575 (inactive) | 1.32 (inactive) | 3.33 | 1.56 (inactive) | 0.0004 | 1.37 | 1.13 | 0.038 | 1.14 | 0.344 | 0.574 | -1.05 (inactive) | 1.34 | 1.3 | 0.0201 | 0.79 | 0.428 | 0.522 |
| COCCOC(=O)N1C(=O)[C@@]2(c3cc(C#CC4=CCCCC4)ccc31)[C@H](c1ccc(OCCO)cc1)N1[C@H](c3ccccc3)[C@H](c3ccccc3)OC(=O)[C@H]1[C@@H]2C(=O)N1CCc2cc(OC)c(OC)cc2C1 | 1.55 | 2.47 (inactive) | 0.535 (inactive) | 4.01 (inactive) | 1.94 | 1.96 (inactive) | 0.034 | 0.921 | 1.06 | 0.119 | 0.774 | 0.645 | 0.538 | -0.992 (inactive) | 1.09 | 1.3 | 0.707 | 1.39 | 1.13 | 0.942 |
